# In PubChem BioAssay (NCATS):
# Values joined by “and” are separate entries in the source; they are usually repeats but may differ in a detail not shown here. Equal values may be shown once. Inconclusive results are not listed. Some compounds were tested as several samples or in several runs, with calls that do not always agree. Active and inactive are the calls of the source. Unless noted, calls follow the shape of the dose curve; as a rule, active = well fitted curve in the direction sought with a large enough effect; inconclusive = small, poorly fitted or top-dose-only effect, or another doubt; inactive = no such curve, though single readings can be large; an effect the other way counts as inactive or inconclusive.
# Experiments:
# [1] = qHTS for Activators of Parkin Expression: LOPAC Validation Assay (NLuc Reporter) (AID 720572)
# Procedure, shortened: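 NLuc signal, read 10 min after reagent and following a prior FLuc read, is normalized to DMSO (0) and positive controls (100%). Cells: neuronal Parkin-promoter coincidence reporter line; compounds tested 7-point, 24 h, 37 C, 5% CO2.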
# [2] = qHTS for Activators of Parkin Expression: LOPAC Validation Assay (FLuc Reporter) (AID 720573)
# Procedure, shortened: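 Readout is FLuc luminescence from neuronal reporter cells (Parkin promoter, FLuc plus NLuc) after 24 h compound exposure in dose response. Values normalized to neutral DMSO and positive-control compounds.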
# [3] = qHTS assay for small molecule agonists of the antioxidant response element (ARE) signaling pathway measured by Nrf2-dependant transcriptional activity (AID 720636; active = well fitted curve in the direction sought with a large enough effect in the repeat runs; an effect the other way counts as inactive or inconclusive;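 also: HepG2 cells with an ARE-driven luciferase reporter; % of control where 0% means no effect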)
# Procedure, shortened: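 In HepG2 cells engineered with an Nrf2-responsive luciferase gene, ARE induction was quantified as luminescence after 16 hr compound treatment at 37 C.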
# [4] = qHTS assay for small molecule agonists of the antioxidant response element (ARE) signaling pathway measured by Nrf2-dependant transcriptional activity - cell viability counter screen (AID 720653; active = well fitted curve in the direction sought with a large enough effect in the repeat runs; an effect the other way counts as inactive or inconclusive; also: % is scaled to controls: 0 for no effect and ±100 for the full control effect); settings: ARE-bla HepG2 viability, CellTiter-Glo ATP luminescence, 16 h; max response: stronger effect = lower value
# Procedure, shortened: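 ARE-bla HepG2 cells treated with compounds for 16 h at 37C; this counter screen measures viability as intracellular ATP by CellTiter-Glo luminescence after 30 min at room temperature.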
# [5] = target: T1, Hexokinase-4 (Homo sapiens) + Glucokinase regulatory protein (Homo sapiens) (UniProt P35557+Q14397); experiment: qHTS assay for inhibitors of recombinant human GCK-GKRP interaction: Diaphorase-coupled assay (AID 743205)
# T1 sequence (P35557 whole entry, looked up): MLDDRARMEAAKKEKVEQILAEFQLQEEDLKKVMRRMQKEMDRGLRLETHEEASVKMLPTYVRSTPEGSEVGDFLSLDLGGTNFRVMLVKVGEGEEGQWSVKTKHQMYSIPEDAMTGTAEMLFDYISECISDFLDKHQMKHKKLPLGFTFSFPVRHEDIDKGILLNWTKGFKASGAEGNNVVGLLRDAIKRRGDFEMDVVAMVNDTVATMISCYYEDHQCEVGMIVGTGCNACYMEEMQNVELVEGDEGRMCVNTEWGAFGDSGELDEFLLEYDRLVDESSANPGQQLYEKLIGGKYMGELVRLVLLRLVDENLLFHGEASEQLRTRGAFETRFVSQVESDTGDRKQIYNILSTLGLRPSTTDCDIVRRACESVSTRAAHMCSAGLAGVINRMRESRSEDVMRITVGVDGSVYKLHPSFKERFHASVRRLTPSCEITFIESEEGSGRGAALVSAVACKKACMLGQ
# T1 sequence (Q14397 whole entry, looked up): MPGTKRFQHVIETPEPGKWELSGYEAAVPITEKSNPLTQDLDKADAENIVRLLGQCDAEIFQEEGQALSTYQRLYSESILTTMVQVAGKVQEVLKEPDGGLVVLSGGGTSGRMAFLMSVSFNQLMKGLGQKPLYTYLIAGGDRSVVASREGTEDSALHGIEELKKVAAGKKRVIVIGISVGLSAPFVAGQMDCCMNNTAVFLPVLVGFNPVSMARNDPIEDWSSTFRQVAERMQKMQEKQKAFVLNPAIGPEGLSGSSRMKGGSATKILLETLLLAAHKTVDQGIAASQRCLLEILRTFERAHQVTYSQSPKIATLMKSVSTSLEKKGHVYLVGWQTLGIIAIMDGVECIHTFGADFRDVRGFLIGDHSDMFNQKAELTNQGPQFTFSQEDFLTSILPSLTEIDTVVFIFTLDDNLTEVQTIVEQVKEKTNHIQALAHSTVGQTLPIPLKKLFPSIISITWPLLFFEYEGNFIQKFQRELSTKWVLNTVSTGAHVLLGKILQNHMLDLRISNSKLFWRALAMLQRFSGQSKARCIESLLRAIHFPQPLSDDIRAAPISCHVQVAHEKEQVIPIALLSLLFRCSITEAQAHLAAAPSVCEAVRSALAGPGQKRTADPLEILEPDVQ
# Procedure, shortened: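 Signal derives from resorufin generated by diaphorase, linked to GCK turnover of glucose (5 mM) and ATP (0.4 mM). Enzyme complex was added after a 20-minute compound preincubation and monitored for 30 minutes.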
# [6] = target: T1, Hexokinase-4 (Homo sapiens) + Glucokinase regulatory protein (Homo sapiens); experiment: qHTS assay for inhibitors of recombinant human GCK-GKRP interaction: ADP-Glo assay (AID 743206);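 also: plate controls were DMSO plus enzyme for no effect and no enzyme for full effect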
# Procedure, shortened: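 Pin-transferred compounds meet a 15 nM GST-GCK/15 nM FLAG-GKRP/2 uM S6P mix (dispense concentrations). ATP is then added to 0.4 mM final with 5 mM glucose, and the reaction runs 60 min at room temperature. ADP is quantified luminescently.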
# [7] = target: T1, Hexokinase-4 (Homo sapiens) + Glucokinase regulatory protein (Homo sapiens); experiment: qHTS assay for inhibitors of recombinant human GCK-GKRP interaction: HTRF assay (AID 743207);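 also: 0% = DMSO with GCK present and -100% = DMSO wells lacking GCK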
# Procedure, shortened: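 Titration screening format: recombinant GST-GCK and FLAG-GKRP at 5 nM, S6P at 2 uM, labelled anti-tag antibodies, 60 min at RT, dual-wavelength HTRF readout.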
# [8] = qHTS Assay for Identifying Gametocytocidal Compounds (AID 743244); also: potency is read from the fitted curve at half-maximal effect;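 as to max response: % is scaled to controls: 0 for no effect and ±100 for the full control effect; actives lower the fluorescent signal which means gametocytes are killed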; settings: P. falciparum 3D7 stage III-V gametocytes, alamarBlue, 72 h; max response: stronger effect = lower value
# Procedure, shortened: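 A resazurin-based viability read-out was applied to mature P. falciparum gametocytes: 72 h compound treatment, then 24 h dye incubation, with falling fluorescence signalling gametocytocidal effect.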
# [9] = qHTS assay for cell viability of HEK293 cells (AID 743288); settings: ATP luminescence (CellTiter-Glo), 18 h; max response: stronger effect = lower value; also: nearly all actives have a fitted effect of over 50% in size; also: potency is read from the fitted curve at half-maximal effect; as to max response: % is scaled to controls: 0 for no effect and ±100 for the full control effect
# Procedure, shortened: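 HEK293, 18 h, 37 C, ATP luminescence. Cells at 2,000/well were allowed at least 5 h to settle before dosing; CellTiter-Glo developed 30 min at RT.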
# [10] = qHTS assay for cell viability of the p53RE-bla HCT-116 cell line (AID 743292); also: % is scaled to controls: 0 for no effect and ±100 for the full control effect; nearly all actives have a fitted effect of over 55% in size
# Procedure, shortened: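 Intracellular ATP of p53RE-bla HCT-116 cells measured by luciferase luminescence following 16 h compound incubation at 37 C; DMSO-only wells served as vehicle controls.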
smiles,measurement,setting,value
CC/C(=C(\c1ccccc1)c1ccc(OCCN(C)C)cc1)c1ccccc1,Potency,[1],inactive
same,Potency,[2],inactive
same,Potency,[3],inactive
same,max response,[4],-20.9% (inactive)
same,outcome,[5],inactive
same,outcome,[6],inactive
same,outcome,[7],inactive
same,max response,[8],10% (inactive)
same,Potency,[9],70.8 µM (active)
O=C1NC(=O)C(c2ccccc2)(c2ccccc2)N1,Potency,[1],inactive
same,Potency,[2],inactive
same,Potency,[3],inactive
same,max response,[4],-13.1% (inactive) and -3.11% (inactive) and 0.97% (inactive)
same,outcome,[5],inactive
same,outcome,[6],inactive
same,outcome,[7],inactive
same,max response,[8],-6.42% (inactive) and 2.98% (inactive) and 10.3% (inactive)
same,max response,[9],6.32% (inactive) and -2.27% (inactive) and 1.15% (inactive)
same,Potency,[10],inactive
COc1cccc(-c2cc(=O)c3ccccc3o2)c1N,Potency,[1],inactive
same,outcome,[5],inactive
same,outcome,[6],inactive
same,outcome,[7],inactive
CC(=O)O[C@]1(C(C)=O)CC[C@H]2[C@@H]3C=C(Cl)C4=CC(=O)[C@@H]5C[C@@H]5[C@]4(C)[C@H]3CC[C@@]21C,Potency,[1],inactive
same,Potency,[2],inactive
same,Potency,[3],inactive
same,max response,[4],-29.6% (inactive) and -20.9% (inactive)
same,outcome,[5],inactive
same,outcome,[6],inactive
same,outcome,[7],inactive
same,max response,[8],5.83% (inactive)
same,max response,[9],-22.8% (inactive)
same,Potency,[10],inactive
CCCNC(=O)NS(=O)(=O)c1ccc(Cl)cc1,Potency,[1],inactive
same,Potency,[2],inactive
same,Potency,[3],inactive
same,max response,[4],9.19% (inactive) and -14.5% (inactive)
same,outcome,[5],inactive
same,outcome,[6],inactive
same,outcome,[7],inactive
same,max response,[8],10.2% (inactive) and -7.21% (inactive)
same,max response,[9],3.46% (inactive) and -2.3% (inactive)
same,Potency,[10],inactive
CC(=O)Oc1cc2c(s1)CCN(C(C(=O)C1CC1)c1ccccc1F)C2 (centres undefined),max response,[8],3.57% (inactive)
Cc1nc(N)sc1-c1ccnc(Nc2ccc(N3CCOCC3)cc2)n1,max response,[8],-1.3% (inactive)
O=C(O)c1c(Cl)c(Cl)c(Cl)c(Cl)c1-c1c2cc(I)c(=O)c(I)c-2oc2c(I)c(O)c(I)cc12,max response,[8],-8.78% (inactive)
CC(C)C(=O)Nc1ncc(-c2cc(C(F)F)nn2-c2c(Cl)cccc2Cl)s1,max response,[8],17% (inactive)
Clc1ccc(-c2nc3sccn3c2C=NOCc2ccc(Cl)c(Cl)c2)cc1,max response,[8],17.5% (inactive)
O=C(Nc1ccccc1-c1cn2c(CN3CCNCC3)csc2n1)c1cnc2ccccc2n1,Potency,[8],3.72 µM (active)
COc1cc(N2CCC(N3CCN(C)CC3)CC2)ccc1Nc1ncc(Cl)c(Nc2ccccc2S(=O)(=O)C(C)C)n1,Potency,[8],4.69 µM (active)
COc1ncc(-c2ccc3nccc(-c4ccnnc4)c3c2)cc1NS(=O)(=O)c1ccc(F)cc1F,Potency,[8],0.935 µM (active)
CCc1ccc(OCc2ccccc2C(=O)Nc2ccc3nc(C)cc(N)c3c2)cc1,Potency,[8],8.33 µM (active)
CN(C)C1CCN(C(=O)c2ccc(NC(=O)Nc3nc(N4CCOCC4)nc(N4CCOCC4)n3)cc2)CC1,Potency,[8],23.5 µM (active)
COc1cc2nc(-c3ccc(N4CCN(C)CC4)cc3)nc(NCCN3CCOCC3)c2cc1OC,Potency,[8],11.8 µM (active)
O=C(N[C@@H](c1ccccc1)[C@@H]1CCCCN1)c1cccc(C(F)(F)F)c1Cl,Potency,[8],18.7 µM (active)
CC(C)(C)COc1ccc(-n2cc(C(=O)O)cn2)cc1C#N,max response,[8],54.6% (inactive)
CS(=O)c1ccc(-c2nc(-c3ccc(F)cc3)c(-c3ccncc3)[nH]2)cc1 (centres undefined),max response,[8],1.2% (inactive)
O=c1cc(CN2CCOCC2)occ1OCCCCCSc1ccnc2cc(C(F)(F)F)ccc12,max response,[8],18.6% (inactive)
CC(C)(C)C(=O)Oc1ccc2c(c1)nc(NC(=O)c1cccc([N+](=O)[O-])c1)n2CCCO,max response,[8],2.9% (inactive)
CN(C)Cc1ccc(-c2nc3cccc4c3n2CCNC4=O)cc1,max response,[8],13% (inactive)
O=c1c(O)c(-c2ccc(O)cc2)oc2cc(O)cc(O)c12,max response,[4],-6.13% (inactive) and -4.97% (inactive)
same,max response,[9],3.99% (inactive) and -0.18% (inactive)
same,Potency,[10],inactive
CC[C@]1(O)C[C@@H]2CN(CCc3c([nH]c4ccccc34)[C@@](C(=O)OC)(c3cc4c(cc3OC)N(C)[C@H]3[C@@](O)(C(=O)OC)[C@H](OC(C)=O)[C@]5(CC)C=CCN6CC[C@]43[C@@H]65)C2)C1,Potency,[8],15.8 µM (active)
same,max response,[8],-2.09% (inactive)
CN1CCN(CCOc2cc(OC3CCOCC3)c3c(Nc4c(Cl)ccc5c4OCO5)ncnc3c2)CC1,Potency,[8],18.7 µM (active)
c1ccc2c(-c3cnn4cc(-c5ccc(N6CCNCC6)cc5)cnc34)ccnc2c1,Potency,[8],3.72 µM (active)
C[C@@H](O)[C@H]1C(=O)N2C(C(=O)O)=C(S[C@@H]3CN[C@H](C(=O)N(C)C)C3)[C@H](C)[C@H]12,max response,[8],2.89% (inactive)
Cc1cnc(C(=O)O)c[n+]1[O-],max response,[8],8.17% (inactive) and 2.06% (inactive) and -4.26% (inactive)
CC(C)[C@H](CO)Nc1nc(Nc2ccc(C(=O)O)c(Cl)c2)c2ncn(C(C)C)c2n1,max response,[8],63.2% (inactive)
OC[C@@H](O)[C@H](O)[C@H](O)[C@@H](O)CO,max response,[8],1.74% (inactive) and -2.1% (inactive)
CC(=O)Nc1ccc([C@H](C)C(=O)Nc2ncc(C(C)C)s2)cc1,max response,[8],12.4% (inactive)
O=C(O)c1ccc(-c2cc3cccnc3c(-c3ccc4nonc4c3)n2)cc1,max response,[8],33.8% (inactive)
CC(C)(C(=O)NCC(F)(F)C(F)(F)F)C(=O)N[C@@H]1C(=O)Nc2ccccc2-c2ccccc21,max response,[8],8.7% (inactive)
CC(C(=O)O)c1ccc(-c2ccccc2)c(F)c1 (centres undefined),max response,[8],6.81% (inactive)
Cc1ccc(F)c(NC(=O)Nc2ccc(-c3cccc4[nH]nc(N)c34)cc2)c1,max response,[8],19.5% (inactive)
O=c1cc(N2CCOCC2)oc2c(-c3cccc4c3sc3ccccc34)cccc12,max response,[8],-22.3% (inactive)
N#Cc1ccc(NC(=O)Nc2ccccc2Br)c2n[nH]nc12,max response,[8],26.2% (inactive)
O=C1C(Cl)=C(NCCN2CCOCC2)C(=O)c2ncccc21,max response,[8],-156% (inactive)
O=C(O)CCC1CCC(c2cc(F)ccc2F)(S(=O)(=O)c2ccc(Cl)cc2)CC1 (centres undefined),max response,[8],-21% (inactive)
CC(C)(C)c1cc(C(=O)O)c(NC(=O)Nc2ccc3[nH]ncc3c2)s1,max response,[8],39.1% (inactive)
OC[C@H]1O[C@@H](n2cnc3c2NC=NC[C@@H]3O)C[C@H]1O,max response,[8],12.6% (inactive)
O=C(O)c1cc(-c2ccccc2)nc2ccccc12,max response,[4],-16.1% (inactive)
same,max response,[8],4.65% (inactive) and 33.8% (inactive)
same,max response,[9],-15% (inactive)
same,Potency,[10],inactive
O=C(Nc1cc(Cl)cc2c1[nH]c1cnccc12)c1cccnc1,max response,[8],1.52% (inactive)
COc1cc(Nc2ncc(F)c(Nc3ccc4c(n3)NC(=O)C(C)(C)O4)n2)cc(OC)c1OC,max response,[8],23.2% (inactive)
COc1ccc(C2CC(c3ccccc3)=NN2c2ccc(S(N)(=O)=O)cc2)cc1 (centres undefined),max response,[8],-8.6% (inactive)
